Where a name gives a salt, the structure may show the parent alone. The full ranking holds about 1,500 compounds; the median of “Excess HSA synergy score (sum over dose matrix of excess over highest single agent)” is about 43, and the lowest 2% start at about -900. This is one part of a sample in which the lowest values are shown more often than they occur.
System: PEO-1
Experiment: Excess HSA synergy score (sum over dose matrix of excess over highest single agent) (score (summed % response)); higher = less synergy / more antagonism (negative = synergy)
Conditions: 72 h, read-out: viability/apoptosis luminescence (CellTiter-Glo or Caspase3-Glo / not stated per table)
[1] = matrix design: 6x6, 5-fold dilutions (primary screen)
[2] = matrix design: 10x10, 9-step dilutions (confirmatory)

Compound | Excess HSA synergy score [1] | Excess HSA synergy score [2]
Cc1c[nH]c(/C=C2\C(=O)Nc3ccccc32)c1CCC(=O)O + CC[C@H](NC(=O)[C@H](C)NC)C(=O)N1C[C@@H](O)C[C@H]1Cc1c(-c2[nH]c3cc(F)ccc3c2C[C@@H]2C[C@H](O)CN2C(=O)[C@H](CC)NC(=O)[C@H](C)NC)[nH]c2cc(F)ccc12 [Birinapant] | 54.2 | –
CN(C)c1ccc(C(=C2C=CC(=[N+](C)C)C=C2)c2ccc(N(C)C)cc2)cc1 [Methylrosaniline chloride] + CC[C@H](NC(=O)[C@H](C)NC)C(=O)N1C[C@@H](O)C[C@H]1Cc1c(-c2[nH]c3cc(F)ccc3c2C[C@@H]2C[C@H](O)CN2C(=O)[C@H](CC)NC(=O)[C@H](C)NC)[nH]c2cc(F)ccc12 [Birinapant] | -147 | –
COc1ccc(C(=O)CC2(O)C(=O)Nc3c(Cl)ccc(Cl)c32)cc1 (stereo not given) + CC[C@H](NC(=O)[C@H](C)NC)C(=O)N1C[C@@H](O)C[C@H]1Cc1c(-c2[nH]c3cc(F)ccc3c2C[C@@H]2C[C@H](O)CN2C(=O)[C@H](CC)NC(=O)[C@H](C)NC)[nH]c2cc(F)ccc12 [Birinapant] | 27 | –
C=CCNc1c(O)cc2c(O)c1C[C@@H](C)C[C@H](OC)[C@H](O)[C@@H](C)/C=C(\C)[C@H](OC(N)=O)[C@@H](OC)/C=C\C=C(/C)C(=O)N2 [Retaspimycin] + CC[C@H](NC(=O)[C@H](C)NC)C(=O)N1C[C@@H](O)C[C@H]1Cc1c(-c2[nH]c3cc(F)ccc3c2C[C@@H]2C[C@H](O)CN2C(=O)[C@H](CC)NC(=O)[C@H](C)NC)[nH]c2cc(F)ccc12 [Birinapant] | -10.7 | –
COc1cccc2c1C(=O)c1c(O)c3c(c(O)c1C2=O)C[C@@](O)(C(=O)CO)C[C@@H]3O[C@H]1C[C@H](N)[C@@H](O)[C@H](C)O1 [Epirubicin hydrochloride] + CC[C@H](NC(=O)[C@H](C)NC)C(=O)N1C[C@@H](O)C[C@H]1Cc1c(-c2[nH]c3cc(F)ccc3c2C[C@@H]2C[C@H](O)CN2C(=O)[C@H](CC)NC(=O)[C@H](C)NC)[nH]c2cc(F)ccc12 [Birinapant] | -93.1 | –
NC(=O)Nc1cc(-c2cccc(F)c2)sc1C(=O)N[C@H]1CCCNC1 + CC[C@H](NC(=O)[C@H](C)NC)C(=O)N1C[C@@H](O)C[C@H]1Cc1c(-c2[nH]c3cc(F)ccc3c2C[C@@H]2C[C@H](O)CN2C(=O)[C@H](CC)NC(=O)[C@H](C)NC)[nH]c2cc(F)ccc12 [Birinapant] | 119 | –
NC(=O)c1ccc(N(C(N)=O)c2c(F)cccc2F)nc1-c1ccc(F)cc1F + CC[C@H](NC(=O)[C@H](C)NC)C(=O)N1C[C@@H](O)C[C@H]1Cc1c(-c2[nH]c3cc(F)ccc3c2C[C@@H]2C[C@H](O)CN2C(=O)[C@H](CC)NC(=O)[C@H](C)NC)[nH]c2cc(F)ccc12 [Birinapant] | 69.1 | –
Cn1cnc(N)c2ncnc1-2 [3-Methyladenine] + CC[C@H](NC(=O)[C@H](C)NC)C(=O)N1C[C@@H](O)C[C@H]1Cc1c(-c2[nH]c3cc(F)ccc3c2C[C@@H]2C[C@H](O)CN2C(=O)[C@H](CC)NC(=O)[C@H](C)NC)[nH]c2cc(F)ccc12 [Birinapant] | 238 | –
COc1cc(F)c(C(C)C)cc1-c1ccc(C(F)(F)F)cc1CN1C(=O)O[C@H](c2cc(C(F)(F)F)cc(C(F)(F)F)c2)[C@@H]1C [Anacetrapib] + CC[C@H](NC(=O)[C@H](C)NC)C(=O)N1C[C@@H](O)C[C@H]1Cc1c(-c2[nH]c3cc(F)ccc3c2C[C@@H]2C[C@H](O)CN2C(=O)[C@H](CC)NC(=O)[C@H](C)NC)[nH]c2cc(F)ccc12 [Birinapant] | -71.8 | –
COc1cccc2c1C(=O)c1c(O)c3c(c(O)c1C2=O)C[C@@](O)(C(=O)CO)C[C@@H]3O[C@H]1C[C@H](N)[C@H](O)[C@H](C)O1 [Doxorubicin] + CC[C@H](NC(=O)[C@H](C)NC)C(=O)N1C[C@@H](O)C[C@H]1Cc1c(-c2[nH]c3cc(F)ccc3c2C[C@@H]2C[C@H](O)CN2C(=O)[C@H](CC)NC(=O)[C@H](C)NC)[nH]c2cc(F)ccc12 [Birinapant] | -136 | –
CC1(C)O[C@H]2CC(=O)OC[C@]23[C@H]2CC[C@@]4(C)[C@H](c5ccoc5)OC(=O)[C@H]5O[C@]54[C@]2(C)C(=O)C[C@@H]13 [Limonin] + CC[C@H](NC(=O)[C@H](C)NC)C(=O)N1C[C@@H](O)C[C@H]1Cc1c(-c2[nH]c3cc(F)ccc3c2C[C@@H]2C[C@H](O)CN2C(=O)[C@H](CC)NC(=O)[C@H](C)NC)[nH]c2cc(F)ccc12 [Birinapant] | 15.5 | –
Cc1ccc(C(=O)N(CCCN)[C@@H](c2nc3cc(Cl)ccc3c(=O)n2Cc2ccccc2)C(C)C)cc1 [Ispinesib] + CC[C@H](NC(=O)[C@H](C)NC)C(=O)N1C[C@@H](O)C[C@H]1Cc1c(-c2[nH]c3cc(F)ccc3c2C[C@@H]2C[C@H](O)CN2C(=O)[C@H](CC)NC(=O)[C@H](C)NC)[nH]c2cc(F)ccc12 [Birinapant] | -86.8 | –
CCc1cc2c(cc1N1CCC(N3CCOCC3)CC1)C(C)(C)c1[nH]c3cc(C#N)ccc3c1C2=O + CC[C@H](NC(=O)[C@H](C)NC)C(=O)N1C[C@@H](O)C[C@H]1Cc1c(-c2[nH]c3cc(F)ccc3c2C[C@@H]2C[C@H](O)CN2C(=O)[C@H](CC)NC(=O)[C@H](C)NC)[nH]c2cc(F)ccc12 [Birinapant] | 183 | –
CCS(=O)(=O)N1CC(CC#N)(n2cc(-c3ncnc4[nH]ccc34)cn2)C1 [Baricitinib] + CC[C@H](NC(=O)[C@H](C)NC)C(=O)N1C[C@@H](O)C[C@H]1Cc1c(-c2[nH]c3cc(F)ccc3c2C[C@@H]2C[C@H](O)CN2C(=O)[C@H](CC)NC(=O)[C@H](C)NC)[nH]c2cc(F)ccc12 [Birinapant] | 48.3 | –
COc1ccc(C2=N[C@@H](c3ccc(Cl)cc3)[C@@H](c3ccc(Cl)cc3)N2C(=O)N2CCNC(=O)C2)c(OC(C)C)c1 [Nutlin-3] + CC[C@H](NC(=O)[C@H](C)NC)C(=O)N1C[C@@H](O)C[C@H]1Cc1c(-c2[nH]c3cc(F)ccc3c2C[C@@H]2C[C@H](O)CN2C(=O)[C@H](CC)NC(=O)[C@H](C)NC)[nH]c2cc(F)ccc12 [Birinapant] | 264 | –
C[Se]CC[C@H](N)C(=O)O [L-selenomethionine] + CC[C@H](NC(=O)[C@H](C)NC)C(=O)N1C[C@@H](O)C[C@H]1Cc1c(-c2[nH]c3cc(F)ccc3c2C[C@@H]2C[C@H](O)CN2C(=O)[C@H](CC)NC(=O)[C@H](C)NC)[nH]c2cc(F)ccc12 [Birinapant] | 115 | –
COC1=C2C[C@@H](C)C[C@H](OC)[C@H](O)[C@@H](C)/C=C(\C)[C@H](OC(N)=O)[C@@H](OC)/C=C\C=C(/C)C(=O)NC(=CC1=O)C2=O [Geldanamycin] + CC[C@H](NC(=O)[C@H](C)NC)C(=O)N1C[C@@H](O)C[C@H]1Cc1c(-c2[nH]c3cc(F)ccc3c2C[C@@H]2C[C@H](O)CN2C(=O)[C@H](CC)NC(=O)[C@H](C)NC)[nH]c2cc(F)ccc12 [Birinapant] | 115 | -710
CCc1cc(-c2n[nH]c(C)c2-c2ccc3c(c2)OCCO3)c(O)cc1O + CC[C@H](NC(=O)[C@H](C)NC)C(=O)N1C[C@@H](O)C[C@H]1Cc1c(-c2[nH]c3cc(F)ccc3c2C[C@@H]2C[C@H](O)CN2C(=O)[C@H](CC)NC(=O)[C@H](C)NC)[nH]c2cc(F)ccc12 [Birinapant] | 405 | –
CC(=O)O/N=C1/C(=C2/C(=O)Nc3cc(Br)ccc32)Nc2ccccc21 [6-Bromoindirubin-3'-acetoxime] + CC[C@H](NC(=O)[C@H](C)NC)C(=O)N1C[C@@H](O)C[C@H]1Cc1c(-c2[nH]c3cc(F)ccc3c2C[C@@H]2C[C@H](O)CN2C(=O)[C@H](CC)NC(=O)[C@H](C)NC)[nH]c2cc(F)ccc12 [Birinapant] | 131 | –
CC[C@@]1(O)C[C@H](O[C@H]2C[C@H](N(C)C)[C@H](O[C@H]3C[C@H](O)[C@H](O[C@H]4CCC(=O)[C@H](C)O4)[C@H](C)O3)[C@H](C)O2)c2c(cc3c(c2O)C(=O)c2c(O)cccc2C3=O)[C@H]1C(=O)OC [Aclarubicin] + CC[C@H](NC(=O)[C@H](C)NC)C(=O)N1C[C@@H](O)C[C@H]1Cc1c(-c2[nH]c3cc(F)ccc3c2C[C@@H]2C[C@H](O)CN2C(=O)[C@H](CC)NC(=O)[C@H](C)NC)[nH]c2cc(F)ccc12 [Birinapant] | -147 | -1130
N#CC(c1ccnc(OCc2ccc(CN3CCOCC3)cc2)n1)c1nc2ccccc2s1 (stereo not given) + CC[C@H](NC(=O)[C@H](C)NC)C(=O)N1C[C@@H](O)C[C@H]1Cc1c(-c2[nH]c3cc(F)ccc3c2C[C@@H]2C[C@H](O)CN2C(=O)[C@H](CC)NC(=O)[C@H](C)NC)[nH]c2cc(F)ccc12 [Birinapant] | 104 | –
Cc1cccc(Nc2nc(-c3ccncc3)cs2)c1 + CC[C@H](NC(=O)[C@H](C)NC)C(=O)N1C[C@@H](O)C[C@H]1Cc1c(-c2[nH]c3cc(F)ccc3c2C[C@@H]2C[C@H](O)CN2C(=O)[C@H](CC)NC(=O)[C@H](C)NC)[nH]c2cc(F)ccc12 [Birinapant] | 69.4 | –
Nc1nccc(-c2ccc3noc(-c4ccc(Cl)cc4)c3c2)n1 [Pim 1 Inhibitor 2] + CC[C@H](NC(=O)[C@H](C)NC)C(=O)N1C[C@@H](O)C[C@H]1Cc1c(-c2[nH]c3cc(F)ccc3c2C[C@@H]2C[C@H](O)CN2C(=O)[C@H](CC)NC(=O)[C@H](C)NC)[nH]c2cc(F)ccc12 [Birinapant] | 12.2 | –

Source: the supplement of paper PMC7765376
